Source: PubChem
a7 integrin act – integrin-mediated muscular dystrophy alleviation activation; alpha7betagal myoblasts, beta-gal FDG fluorescence, 48 h; Potency, µM (titrated, usually from 38.3 µM), without a hit: at the top dose activation, most hits filed as activators; actives 0.064% (n = 350,000);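 also: potency is read from the fitted curve at half-maximal effect; 100% = response of the positive control SU9516; nearly all actives have a fitted effect of over 60% in size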
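alpha7betagal+/- myoblasts (passage 13, 250/well) treated 48 h at 37C with compounds at 1:260 dilution of DMSO stock. Lysed, then beta-galactosidase activity read as FDG fluorescence (ex 480/em 540) after 30 min, with pre-read for autofluorescence.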
CBFb-RUNX1 inh – blocks binding between human CBF-beta and RUNX1. AlphaScreen CBFb-His/RUNX1-biotin binding, biochemical. Potency, µM (highest dose often 59.8 µM), inactives show at the highest dose activity, negative = inhibition, hits mostly inhibitors. 230,000 tested, under 10 active. AID 1477; also: % of control where 0% means no effect
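CBFb-His/RUNX1-biotin, 30 nM each, preincubated 20 min RT; compound 15 min RT; Ni + streptavidin beads 50 ng each, 90 min RT; AlphaScreen read.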
DRD3 antagonist – blocks the human D3 dopamine receptor; P35462; D3R cells, DiscoveRx beta-arrestin luminescence, antagonist mode; stronger effect = lower value; max response, negative = inhibition, %; actives 2.5% (n = 360,000); in the data active = max response below about -50%; inconclusive = no clear call, values can overlap the other calls; also: % is scaled to controls: 0 for no effect and ±100 for the full control effect
Target sequence (P35462 whole entry, looked up): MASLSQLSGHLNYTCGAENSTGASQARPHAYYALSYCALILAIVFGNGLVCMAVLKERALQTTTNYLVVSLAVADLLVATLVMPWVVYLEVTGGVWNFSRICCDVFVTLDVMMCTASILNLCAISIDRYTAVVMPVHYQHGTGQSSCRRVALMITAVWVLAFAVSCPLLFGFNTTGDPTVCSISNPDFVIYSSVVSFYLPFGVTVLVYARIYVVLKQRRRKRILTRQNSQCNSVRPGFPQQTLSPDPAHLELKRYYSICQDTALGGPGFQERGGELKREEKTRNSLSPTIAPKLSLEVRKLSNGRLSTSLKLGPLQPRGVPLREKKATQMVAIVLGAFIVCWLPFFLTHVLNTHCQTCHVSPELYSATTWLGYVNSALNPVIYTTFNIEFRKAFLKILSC
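Cells expressing the human receptor were seeded at 1500 cells/well, incubated overnight at 37 degrees C in 5% CO2, then exposed to library compounds with dopamine controls for 90 minutes at 37 degrees C before luminescent detection.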
D3 ag – D3 dopamine receptor (human) agonism. P35462. D3R DiscoveRx beta-arrestin cells, luminescence, 90 min. max activation, %. actives 0.58% (n = 410,000). AID 652048; in the data active = max activation above about 30%; also: 0% is about no effect
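Agonist mode: compounds and dopamine controls were applied to plated cells for 90 min at 37 degrees C after an overnight attachment at 1500 cells/well. Luminescent read-out followed 30 - 60 minutes at room temperature with DiscoveRx detection reagent.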
PTHR1 agonist – PTHR1 (human) receptor agonism; Q03431; HEK293 GP2 PTHR1 cells, GloSensor cAMP luminescence, 1 h; Potency, µM (series often up to 115 µM), for the others: top-dose activation, hits mostly activators; actives 0.075% (n = 410,000); AID 743266; also: potency is read from the fitted curve at half-maximal effect; nearly all actives have a fitted effect of over 55% in size
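HEK-293-derived GP2 cells expressing PTHR1 and a GloSensor cAMP reporter, 3,000/well, plated overnight, given luciferin plus IBMX (each 0.5 mM as added) for 1 h at 37 °C, then compound for 1 h at 37 °C. Luminescence was read after 15 min at room temperature.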
MBNL1-CUG inh – MBNL1-poly(CUG) RNA binding inhibition; Q9NR56; TR-FRET MBNL1-His/biotin-(CUG)12 binding, 665/545 ratio; Potency, µM (doses to about 57.5 µM), for inactives: at the top dose activity change, negative = inhibition, actives largely listed as inhibitors; actives 0.036% (n = 280,000); AID 2675; active = well fitted inhibition curve with a large enough effect in the signal ratio, with a control signal flat, not every such curve was filed as active; inconclusive = small, poorly fitted or top-dose-only effect, or effect the other way, or a change in a side signal; inactive = no such curve, though single readings can be large or run the other way; the % refers to the signal ratio; also: potency is read from the fitted curve at half-maximal effect; % is scaled to controls: 0 for no effect and ±100 for the full control effect
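TR-FRET between His-tagged MBNL1 and biotin-(CUG)12 RNA, detected with Tb anti-His antibody (0.055 ng/ul) and streptavidin-XL665 (5 nM), 60 min at room temperature. Compounds titrated 92 nM to 58 uM; 665/545 nm ratio normalized to buffer and complex controls.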
An asterisk follows results filed as active; i = inactive; ? = inconclusive; / = no result given; [ ] = another dose, or the depositor's remark. Compounds with a hit are over-represented: about 2.8% of the library has one in this group of screens. Unless noted, calls follow the shape of the dose curve; as a rule, active = well fitted curve in the direction sought with a large enough effect; inconclusive = small, poorly fitted or top-dose-only effect, or another doubt; inactive = no such curve, though single readings can be large; an effect the other way counts as inactive or inconclusive.

SMILES | a7 integrin act | CBFb-RUNX1 inh | DRD3 antagonist | D3 ag | PTHR1 agonist | MBNL1-CUG inh
CC(=O)Nc1cccc(-c2csc(C(C)(NC(C)=O)c3ccccc3)n2)c1 (stereo not drawn) | / | / | -22 | -5 | -9% | /
COc1ccc2oc(C(=O)N3CCN(C/C=C/c4ccccc4)CC3)c(C)c2c1 | 7% | / | 0 | 30* | -62% | /
COc1ccc(-c2coc3c(C(=O)NCC4CC4)cccc23)c(C)c1 | / | / | 276 | 56* | -50% | /
COc1ccc(-c2ccc(NC(=O)c3ccc(Br)o3)cc2)nn1 | 2% | / | 13 | 1 | -8% | /
CCC(C)(C)C1CCc2[nH]nc(C(=O)NCc3ccccn3)c2C1 (stereo not drawn) | -10% | / | 17 | 4 | -65% | /
OCCC1CN(CCCc2ccccc2)CCN1CCc1ccccc1 (stereo not drawn) | -19% | / | -18 | -20 | i | -3%
COc1ccc(NC(=O)C2CCCO2)cc1 (stereo not drawn) | 35% | 11% | -14 | 2 | -9%[57.5 µM] | ?
Cc1cc(C)c2c(=O)cc(C(=O)Nc3sc4c(c3C(=O)NCc3ccccc3)CCCC4)oc2c1 | / | / | / | -3 | i | /
Cc1cc(C)c2oc(C(=O)Nc3ccc(S(=O)(=O)Nc4ncccn4)cc3)cc(=O)c2c1 | / | / | / | 10 | 0% | /
CCOc1ccc(N(CCCCO)C(=S)NC(=O)c2ccc(C)c(Br)c2)cc1 | 17% | -8% | -24 | 35* | -5% | -3%
N#Cc1cc(C(=O)c2cc(Cl)ccc2O)cn(-c2ccccc2)c1=O | -1% | 8% | 9 | 2 | -3% | /
C=CCc1ccc(OCCCCN2CC(C)OC(C)C2)c(OC)c1 (stereo not drawn) | 11% | 18% | -69* | -6 | -3% | -3%
CCOC(=O)N1CCN(C(=O)c2ccc(Cn3c(=S)[nH]c4cc5c(cc4c3=O)OCO5)cc2)CC1 | -61% | 0% | 15 | 85* | i | -4%
Fc1ccc(-n2cc(-c3ccccc3)c3c(N4CCOCC4)ncnc32)cc1 | 14% | 17% | ? | -11 | -16% | /
CCC(C)Nc1nc(Cl)nc(N(C#N)CN2C(=O)c3ccccc3S2(=O)=O)n1 (stereo not drawn) | -12% | 8% | -71* | -3 | -31% | 1%
Cc1nc(SCC(=O)NC2(C#N)CCCC2)n(CC(C)C)c1C | 1% | / | 0 | 12 | i | /
CCc1cccc(NC(=O)CN2Cc3ccccc3C2=O)c1 | / | / | / | -16 | i | /
CN1CCc2c(sc(/N=C/c3cc(Cl)ccc3O)c2C#N)C1 | 26% | -12% | -50* | 21 | -19% | 0%
COc1cccc(OC)c1C(=O)Nc1ccccc1Sc1ccccc1 | 3% | / | 14 | 1 | -7% | /
COc1cccc(-n2cn[nH]c2=S)c1 | 13% | 0% | -3 | 2 | i | -6%
COc1cc(C(=O)NCC(c2ccc(N(C)C)cc2)N2CCc3ccccc32)cc(OC)c1OC (stereo not drawn) | / | / | / | -9 | -16% | /
Cc1cccc(C)c1NC(=O)C(c1ccccc1)N1CCN(C/C=C/c2ccccc2)CC1 (stereo not drawn) | / | / | -13 | -10 | -13% | /
Cc1ccc(-n2c(C3CC3c3ccc(Cl)cc3)n[nH]c2=S)cc1 (stereo not drawn) | 14%[7.66 µM] | 1% | -61* | 2 | 6%[57.5 µM] | 3%
CCc1oc(C(=O)O)cc1CN(CC)CC | -7% | 3% | -66* | -5 | i | 2%
CCCCn1c(N)c(N(CC(C)C)C(=O)c2ccc(N3C(=O)CCC3=O)cc2)c(=O)[nH]c1=O | 10% | / | 17 | 1 | -13% | /
CC(=O)Nc1ccc(NC2=C/C(=N/S(=O)(=O)c3cccs3)c3ccccc3C2=O)cc1 | -68% | / | -66* | -18 | -9% | ?
CNS(=O)(=O)c1ccc(CCC(=O)N2CCN(c3ccccc3OC)CC2)cc1 | -17% | / | 39 | 37* | -52% | -8%
Cc1cccc(N2CCN(C(=O)c3ccc4c(c3)NC(=O)C(CSCc3cccc(F)c3)N4)CC2C)c1 (stereo not drawn) | 15% | / | -25 | -5 | i | 6%
